In PubChem BioAssay AID1671190 (National Center for Advancing Translational Sciences (NCATS), 2021):
The campaign covered roughly 580,000 compounds. About 6,100 (1.1%) were called active. About 15% were inconclusive and are not listed. Calls come from the whole dose curve; as a rule, active = well fitted inhibition curve with a large enough effect; inconclusive = small, poorly fitted or top-dose-only effect, or another doubt; inactive = no such curve, though single readings can be large or run the other way. Only a selection was taken, and actives are over-represented in it overall.

What follows are molecules tested against Polyunsaturated fatty acid lipoxygenase ALOX12 (Homo sapiens) (UniProt P18054) (assay: Primary qHTS assay for inhibitors of human arachidonate 12S-lipoxygenase (ALOX12): Round 2). Settings: purified 12hLO, xylenol orange hydroperoxide absorbance; series mostly up to 108 µM; activity change, negative = inhibition: at the top concentration.
Procedure, shortened: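 Hydroperoxide product was detected by ferrous iron/xylenol orange as the 573 to 405 nm absorbance ratio. Arachidonic acid at 40 uM (final) was turned over for 30 min at room temperature by 150 nM human 12hLO, pH 7.0 Hepes buffer, after 15 min compound preincubation.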
% is set by controls: 0 for no effect and ±100 for the full control effect; potency is the fitted concentration of half-maximal effect.

Polyunsaturated fatty acid lipoxygenase ALOX12 (Homo sapiens), sequence (P18054 whole entry, looked up): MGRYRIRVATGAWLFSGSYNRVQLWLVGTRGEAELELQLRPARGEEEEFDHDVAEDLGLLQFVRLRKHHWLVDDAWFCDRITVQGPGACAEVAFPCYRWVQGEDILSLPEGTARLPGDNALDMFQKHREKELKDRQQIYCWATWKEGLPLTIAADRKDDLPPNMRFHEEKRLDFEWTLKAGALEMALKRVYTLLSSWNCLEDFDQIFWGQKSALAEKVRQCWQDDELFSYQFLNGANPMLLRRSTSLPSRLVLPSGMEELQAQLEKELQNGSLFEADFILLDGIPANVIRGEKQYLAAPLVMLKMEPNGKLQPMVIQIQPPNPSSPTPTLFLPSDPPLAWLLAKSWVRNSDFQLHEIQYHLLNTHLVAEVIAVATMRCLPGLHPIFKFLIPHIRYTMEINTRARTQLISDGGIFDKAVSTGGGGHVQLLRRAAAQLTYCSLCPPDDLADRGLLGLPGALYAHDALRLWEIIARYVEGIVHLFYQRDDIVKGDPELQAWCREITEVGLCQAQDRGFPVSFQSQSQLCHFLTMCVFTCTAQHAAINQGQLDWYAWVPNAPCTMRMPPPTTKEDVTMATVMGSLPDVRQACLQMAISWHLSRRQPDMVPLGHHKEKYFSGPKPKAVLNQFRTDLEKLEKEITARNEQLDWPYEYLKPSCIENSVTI

Activity change, negative = inhibition, inactive:
CCN1CCN(c2cc3nc(C)n(Cc4ccccc4)c(=O)c3cc2NC(=O)c2ccccc2F)CC1 -8.8%, Cc1csc(NC(=O)CCc2ncc(-c3ccc(Cl)cc3Cl)o2)n1 -11.5%, CC(=O)CCc1ccc(OCC(O)CNC(C)(C)CO)cc1 (configuration not stated) 18.8%, COc1ccc(-c2nn(-c3ccccc3)cc2C(=O)NCC(C(C)C)N2CCOCC2)cc1 (configuration not stated) 0%, Cc1noc(C)c1CS(=O)(=O)c1cc(Cl)ccc1Cl 7.07%, Cn1ccnc1CNCC1(COc2ccc(C(F)(F)F)cn2)C[C@@H](O)[C@@H](O)C1 (some centres not stated) 41%, CCCc1noc(CN2CCN(c3cc(C)nc(C(C)C)n3)CC2)n1 6.23%, COc1cccc(-c2nc(SCC(=O)Nc3nccs3)c(-c3ccc(Cl)cc3)[nH]2)c1 9.61%, C#CCOC(=O)c1cccc(C(=O)O)c1 -28.2%, COC(=O)C1=C(C)N=C2SC=C(CC(=O)NCc3ccccc3F)N2C1c1ccccc1Cl (configuration not stated) 13.3%, CCOC(=O)c1c(C)c(CCC(=O)NCCN2CCOCC2)c(C)n1C -3.28%, CC(C)Nc1nc(N(c2ccccc2)c2ccccc2)nc(-n2ccnc2)n1 51.5%, O=C(NCc1ccccc1)c1cc(-c2cccc(Cl)c2)on1 -22%, CC(=O)c1sc(Nc2ccc(C)c(C)c2)nc1C -9.89%, Cc1nonc1OCCNC1CCC2(CCNCC2)CC1 -26.4%, Cc1cc(/C=N/n2cnnc2)c(C)n1-c1ccc2ncccc2c1 -25.8%, CCCn1nc(C(=O)Nc2ccc(OC)c(S(=O)(=O)N(C)C)c2)c2ccccc2c1=O 7.45%, CCOc1ccc(C(=O)N2c3ccccc3NC(=O)C2CC(=O)Nc2cccc(C(F)(F)F)c2)cc1 (configuration not stated) -13.4%, CN(Cc1ccco1)c1cc(-c2ccccc2C(F)(F)F)ncn1 -17.5%, CCCNC(=O)N1CCC(N(C)C2CCOCC2)CC1 63.3%, Clc1ccc(-c2nc(-c3ccc(Br)o3)no2)cc1 14.2%, CCOc1ccc(S(=O)(=O)NCc2ccc3c(c2)OCO3)cc1C 1.24%, COc1cc(OC)cc(C(=O)OCC(=O)Nc2c(C)cccc2C(C)C)c1 11%, Cc1cnc(CNc2cc(-c3c(C)noc3C)ncn2)cn1 -20.8%, Cc1ccc(C(=O)N/C(=C\c2ccco2)C(=O)N2CCSCC2)cc1C 14.6%, Cc1ccccc1/C=C/C(=O)NC(C)CO (configuration not stated) 31.2%, Cc1cc(=O)oc2c(C)c(OC(C)C(=O)NCc3ccc(S(N)(=O)=O)cc3)ccc12 (configuration not stated) -43.1%, CCCCCCc1ccc(/C(C)=C\C(=O)O)cc1 -0.714%, CCCn1nc(C(=O)NC2CCN(C(C)C)CC2)c2ccccc2c1=O 3.11%, CNc1cc(-c2c(C)noc2C)ncn1 -26.5%, O=c1[nH]c(CCl)nc2cc(-c3ccc(Cl)cc3)sc12 106%, CC(Oc1cccc(Cl)c1)C(=O)Nc1ccc(S(=O)(=O)Nc2ncccn2)cc1 (configuration not stated) -28%, COc1ccc(N2CCN(C(=O)CCNC(=O)c3ccc(Br)cc3)CC2)cc1 -21.7%, CCOc1ccc(NC(=O)Nc2ccc(CN3CCOCC3)cc2)cc1 -0.148%, CCOc1cc(C2/C(=C(/O)c3ccc(S(=O)(=O)N4CCCCC4)cc3)C(=O)C(=O)N2CCOC)ccc1O (configuration not stated) -11.4%, CCn1ccnc1CN(C)Cc1cccc(OCC(O)CN(C)C2CCCCC2)c1 (configuration not stated) 82.8%, CC(C)c1nnc(CN2CCOc3c(O)cc(-c4cccc(Cl)c4)cc3C2)o1 4.28%, CNC(=O)c1ccc(-c2nc(CN3CCN(S(=O)(=O)c4ccc(C)c(C)c4)CC3)c(C)o2)cc1 20.4%, COc1ccc(-c2c(C)c3ccc(OS(C)(=O)=O)cc3oc2=O)cc1 17.8%

Potency, inactive:
CCCNC(=O)c1ccc(NC(=O)CCc2ccccc2)cc1

Potency, active:
N#Cc1cccnc1-c1cccc(C(=O)O)c1 56.2 µM, O=C(Nc1nc(-c2ccncc2)cs1)C1COc2ccccc2O1 (configuration not stated) 14.1 µM, Cc1ccc(S(=O)(=O)/N=C(/NC(=S)Nc2c(C)n(C)n(-c3ccccc3)c2=O)c2ccccc2)cc1 28.2 µM, O=C(CSc1ccncc1)N1CCCC(O)(CN2CCCC2)C1 (configuration not stated) 25.1 µM, COc1ccc(/C(O)=C2\C(=O)C(=O)N(Cc3ccco3)C2c2ccc(OC)cc2OC)cc1 (configuration not stated) 14.1 µM, O=S1(=O)CC(N2CCN(CCO)CC2)CN1Cc1cn(Cc2ccc(Cl)cc2)nn1 (configuration not stated) 25.1 µM, CCc1n[nH]c(=S)n1/N=C/c1c[nH]c2ccc(Br)cc12 15.8 µM, C/C(=N\NC(=S)NC1CCCCC1)c1ccc(C)o1 5.01 µM, C/C(=N\NC(=S)Nc1ccc(C)cc1)c1cc2ccccc2o1 25.1 µM, O=C1NS(=O)(=O)c2ccccc21 12.6 µM, Oc1ccc(O)c([S+]2CCCC(C3CCCCC3)C2)c1 (configuration not stated) 17.8 µM, COc1cccc(C(=O)N2CCc3nc(C4CC4)nc(-c4ccc(Cl)cc4)c3C2)c1 10 µM
